Bioassay records as filed in PubChem.
Shown are actives, neighbours in structure and some others; about 15% of the full set was active somewhere.
SARS PLP yeast = qHTS of Yeast-based Assay for SARS-CoV PLP. Potency, µM (series often up to 32.9 µM), for inactives: top-dose activity, positive = growth rescue, actives largely listed as activators. actives 0.19% (n = 330,000). S. cerevisiae expressing SARS-CoV PLpro, growth rescue; calls by dose curve; note: potency is the fitted concentration of half-maximal effect; 0% is about no effect; nearly all actives have a fitted effect of over 55% in size
Pf growth 48h = Primary qHTS for delayed death inhibitors of the malarial parasite plastid, 48 hour incubation | Potency, µM (doses to about 28.7 µM), without a hit: at the highest dose activity change, negative = inhibition, hits mostly inhibitors | P. falciparum luciferase growth in erythrocytes, 48 h | actives 5.9% (n = 310,000) | AID 504832, 2011; note: potency is the fitted concentration of half-maximal effect; % is set by controls: 0 for no effect and ±100 for the full control effect
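Parasite viability was followed by luminescence of a genomically integrated firefly luciferase. Cultures held 0.1% parasitemia at 2% hematocrit (final), incubated under 5% CO2 at 37 C.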
HCV inhibitor = qHTS Assay for Inhibitors of Hepatitis C Virus (HCV). Huh7.5.1 HCVcc-Cre infection, luciferase reporter, 44 h. Potency, µM (doses to about 41.8 µM), inactives show at the top dose activity change, negative = inhibition, hits mostly inhibitors. actives 3.4% (n = 340,000). AID 651820, 2012; note: potency is the fitted concentration of half-maximal effect; % is set by controls: 0 for no effect and ±100 for the full control effect
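Cells seeded at 1,000/well and cultured 4 h, then compounds added followed by HCVcc-Cre virus (~0.5 moi). After 44 h further culture, luciferase substrate was added, plates held 15 min at room temperature, and luminescence read for 15 sec.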
Sm TGR inh = qHTS Assay for the Inhibitors of Schistosoma Mansoni Peroxiredoxins | AID 485364, 2010 | Potency, µM (titrated, usually from 114 µM), inactives show at the highest dose activity change, negative = inhibition, hits mostly inhibitors | Schistosoma mansoni thioredoxin glutathione reductase (TGR), Q962Y6 | actives 3% (n = 360,000) | purified TGR, DTNB reduction, TNB absorbance 405 nm; note: potency is the fitted concentration of half-maximal effect; % is set by controls: 0 for no effect and ±100 for the full control effect; nearly all actives have a fitted effect of over 60% in size
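TGR 20 nM + NADPH 100 uM (dispensed conc.), cpd preinc 15 min RT; start with NADPH (500 uM addition) then DTNB (15 mM addition). Kinetic TNB absorbance, 405 nm filter. Four-parameter Hill fit across titration.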
HCMV antiviral = qHTS Assay for inhibitors of the human cytomegalovirus (HCMV); HFF cells, HCMV-luciferase reporter, 72 h; active compounds read low; activity change, negative = inhibition, % at 57.5 µM; actives 4.5% (n = 410,000); in the data active = activity change below about -60%; inconclusive = no clear call, values can overlap the other calls; inactive = above about -39%; note: % is set by controls: 0 for no effect and ±100 for the full control effect
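Luciferase read-out from HCMV-luciferase-infected HFFs (MOI 1 PFU/cell) 72 h post infection at 37C; compounds added after 16 h cell attachment; activity normalized between buffer-only basal and Salinomycin (10uM) inhibitor controls.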
Pf growth 96h = Primary qHTS for delayed death inhibitors of the malarial parasite plastid, 96 hour incubation; P. falciparum luciferase reporter growth, 96 h; Potency, µM (doses to about 28.7 µM), for the others: at the top dose activity change, negative = inhibition, usual class: inhibitors; actives 6.9% (n = 320,000); AID 504834, 2011; note: potency is the fitted concentration of half-maximal effect; % is set by controls: 0 for no effect and ±100 for the full control effect
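P. falciparum expressing integrated firefly luciferase grown in erythrocytes (2% hematocrit, 0.05% parasitemia final) with compounds for 96 hours at 37 C, 5% CO2. Growth inhibition read as loss of luminescence after adding luciferase detection reagent.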
Starred values were filed as active, the others as inactive; ? = inconclusive; · = no result shown; [ ] = dose if it differs, or a comment. Unless noted, calls come from the whole dose curve; as a rule, active = well fitted curve in the direction sought with a large enough effect; inconclusive = small, poorly fitted or top-dose-only effect, or another doubt; inactive = no such curve, though single readings can be large; an effect the other way counts as inactive or inconclusive.

SMILES	SARS PLP yeast	Pf growth 48h	HCV inhibitor	Sm TGR inh	HCMV antiviral	Pf growth 96h
CSCC[C@H](NC(=O)C1CCCC1)c1nc2ccccc2[nH]1	-3.7%	4.8%	2.4%	24.2%	-25.3	6.3%
O=c1c2ccccc2nc(CNc2ccccc2)n1-c1ccccc1	-1.0%	?	10.9%	0.0%	-19.0	7.38µM*
Cc1ccc(S(=O)(=O)N(Cc2ccc([N+](=O)[O-])cc2)C(=O)N2CCN(C)CC2)cc1	·	20.3%	25.1%	-15.3%	-12.8	15.2%
O=C(COc1ccc(Cl)cc1)N1N=C(c2cccs2)CC1c1ccco1 (centres undefined)	·	·	?	·	-32.8	·
COc1ccc(OC2CCN(S(=O)(=O)c3ccccc3)CC2)cc1	-2.2%	-11.9%	-12.2%	-10.4%	1.3	180.5%
CCCCSc1nnc(-c2ccccc2NC(C)=O)c(=O)[nH]1	0.6%	58.8%	7.8%	-2.0%	36.3	0.2%
Cc1cccc(OCC(O)CN2CC2)c1 (centres undefined)	·	·	·	·	8.3	·
CNCCc1ccccc1	0.8%	1.5%	·	-34.4%	·	-26.2%
C#CCN1CC(COc2ccccc2)Oc2cccc(Oc3ccc(OC)cc3)c2S1(=O)=O (centres undefined)	·	·	·	·	-20.2	·
CCCCC1(C(=O)OCC)CC(CSC(=N)N)OC1=O (centres undefined)	1.2%	4.8%	8.7%	·	?	49.1%
O=C(COc1ccccc1Cc1ccccc1)Nc1cccnc1	-6.1%	-26.7%	-13.5%	4.8%	-36.5	?
COc1ccc(NC(=O)C2CCN(S(=O)(=O)c3ccc(OC)c(OC)c3)CC2)cc1	-4.4%	·	-12.4%	3.1%	8.7	?
CC(C)OCCCN1C(=O)c2[nH]nc(-c3ccccc3O)c2C1c1ccc(OCc2ccccc2)cc1 (centres undefined)	·	·	·	-6.0%	-98.4*	·
CCOC(=O)CSc1cc(CS(=O)c2ccc(Cl)cc2)nc(-c2ccccc2)n1 (centres undefined)	3.0%	34.7%	-7.3%	2.3%	-13.8	0.0%
CCCCn1c(N)c(N(CC(C)C)C(=O)c2cc(-c3ccc(OC)c(OC)c3)nc3ccccc23)c(=O)[nH]c1=O	-0.8%	1.31µM*	13.3%	6.6%	-16.2	?
CCOC(=S)SCC(=O)N1CCc2cc(OC)ccc2C1C1C(=O)CCCC1=O (centres undefined)	4.6%	23.7%	20.6%	-10.7%	-2.2	?
CC(C)[C@@H]1NC(=O)c2cc([N+](=O)[O-])cc(F)c2NCCC[C@@H](C(N)=O)NC(=O)[C@H](CO)NC1=O	0.0%	24.5%	-8.0%[8.37 µM]	-3.9%	·	9.28µM*
O=C(CCN1CC=C(c2ccccc2)CC1)NCc1ccccc1	·	·	·	·	0.0	·
Cc1cccc(C(=O)NNC(=O)c2cccc(C)c2)c1	-10.0%	7.5%	3.7%	8.3%	2.0	9.2%
CCOc1ccc(N2C(=O)C(c3nnnn3Cc3ccccc3)N(CCOC)C2=O)cc1 (centres undefined)	·	·	·	·	-21.1	·
Cc1ccc(S(=O)(=O)N(CC(=O)N2CCc3ccccc3C2)c2ccc(Cl)c(Cl)c2)cc1	-0.3%	10.4µM*	-7.2%	-5.5%	2.1	?
O=C(c1noc2c1CCCC2)N1CCc2c([nH]c3ccccc23)C1c1ccccn1 (centres undefined)	-2.2%	?	-24.0%	-13.7%	-61.9*	?
Cc1ccc(-n2nc(C)c3c(C)cc(=O)n(CC(=O)NC(C)c4ccccc4)c32)cc1 (centres undefined)	·	·	·	0.5%	24.0	·
CC(C)[C@@H]1NC(=O)c2cc([N+](=O)[O-])cc(I)c2NCC[C@@H](C(N)=O)NC(=O)[C@H](CO)NC1=O	1.7%	0.4%	1.6%[8.37 µM]	-20.1%	·	-12.8%
COc1ccc(Br)cc1S(=O)(=O)NCCc1cccs1	-9.9%	·	3.8%	·	-9.9	·
SMILES	SARS PLP yeast	Pf growth 48h	HCV inhibitor	Sm TGR inh	HCMV antiviral	Pf growth 96h
CCCCCCN1C[C@H](O)[C@@H](n2cc(C3CC3)nn2)C[C@@H]1c1ccc(OC)cc1	·	·	·	·	-2.2	·
COc1ccc(C2c3c(oc4ccc(C)cc4c3=O)C(=O)N2CCCN2CCOCC2)cc1OC (centres undefined)	·	·	·	-0.4%	-9.2	·
O=C(CCl)N1N=C(c2ccco2)CC1c1ccco1 (centres undefined)	6.6%	13.1µM*	11.2µM*	6.31µM*	-72.1*	13.1µM*
O=C(CN1CCOCC1)NNc1c2ccccc2nc2ccccc12	-1.3%	?	8.91µM*	14.5%	20.6	?
Cc1ccc(O)c(C(=O)c2cc(C(=O)NCCC(C)C)c(=O)n(CCC(C)C)c2)c1	-0.5%	?	10µM*	1.7%	7.0	3.29µM*
CN(C)C1C(=O)C(C(N)=O)=C(O)C2(O)C(=O)C3=C(O)c4c(O)cccc4C(C)(O)C3C(O)C12 (centres undefined)	-13.7%	?	4.6%	31.6µM*	53.2	2.62µM*
Cc1c(C(=O)Nc2ccccc2F)sc2ncnc(N(C)C3CCCCC3)c12	·	·	·	-0.8%	-9.0	·
COC(=O)C1CCN(C(=O)C2CCCCC2)CC1	2.9%	-4.6%	5.01µM*	-1.7%	96.3	?
CC1(c2ccccc2)CC(C)(C)N2C(=O)Cc3cccc1c32 (centres undefined)	-2.7%	14.7µM*	11.6%	11.0%	9.3	41.9%[5.75 µM]
CCn1nc(C)cc1C(=O)Sc1cccc(Cl)c1	1.9%	3.5%	3.4%	6.31µM*	?	28.3%
c1ccc(-c2cnc(CSc3nnc4ccccn34)o2)cc1	-0.1%	186.9%	16.2%	10µM*	150.7	·
CSc1nccc(Oc2ccc(C#N)cc2)n1	-20.5%	-5.1%	24.2%	-4.1%	4.5	8.4%
COC(=O)c1cc(NC(=O)CCc2c(C)nc3c(c(C)nn3C(C)(C)C)c2C)cc(C(=O)OC)c1	·	·	·	-9.7%	8.4	·
O=C(NC1CCCCCC1)C1CCN(C(=O)Cc2ccccc2)CC1	0.8%	0.0%	3.8%	-8.9%	-22.8	?
Cc1ccccc1-[n+]1c(-c2ccccc2)cc(-c2ccccc2)cc1-c1ccccc1	1.1%	0.329µM*	?	-9.5%	-96.2*	0.185µM*
COc1ccccc1-n1cnc2cc(C(=O)NCc3ccco3)ccc21	-0.8%	?	?	39.8µM*	-13.3	29.5%
